# Data reported in publication PMC11006913.
# Positions count from the first letter of the chain named.
# Assays:
# Experiment in all cases: PBM; 200 nM protein, PBS
# Conditions in all cases: dsDNA, one strand shown
# ALX1 [1] = molecular target: ALX1 (Homo sapiens, UniProt Q15699 118-204, L144V)
# ALX1 [2] = molecular target: ALX1 (Homo sapiens, UniProt Q15699 118-204, L144R)
# ALX1 [3] = molecular target: ALX1 (Homo sapiens, UniProt Q15699 118-204)
# ALX3 [4] = molecular target: ALX3 (Homo sapiens, UniProt O95076 139-225, N203Q)
# HOXD13 [5] = molecular target: HOXD13 (Homo sapiens, UniProt P35453 263-343, T313R)
# HOXD13 [6] = molecular target: HOXD13 (Homo sapiens, UniProt P35453 263-343)
# ALX3 [7] = molecular target: ALX3 (Homo sapiens, UniProt O95076 139-225)
# ALX3 [8] = molecular target: ALX3 (Homo sapiens, UniProt O95076 139-225, L168Q)
# HOXD13 [9] = molecular target: HOXD13 (Homo sapiens, UniProt P35453 263-343, T313A)
# ALX3 [10] = molecular target: ALX3 (Homo sapiens, UniProt O95076 139-225, L168V)
# ALX3 [11] = molecular target: ALX3 (Homo sapiens, UniProt O95076 139-225, N203S)
# PAX4 [12] = molecular target: T1, PAX4 (Homo sapiens, UniProt O43316 9-242, F177Y)
# T1 sequence: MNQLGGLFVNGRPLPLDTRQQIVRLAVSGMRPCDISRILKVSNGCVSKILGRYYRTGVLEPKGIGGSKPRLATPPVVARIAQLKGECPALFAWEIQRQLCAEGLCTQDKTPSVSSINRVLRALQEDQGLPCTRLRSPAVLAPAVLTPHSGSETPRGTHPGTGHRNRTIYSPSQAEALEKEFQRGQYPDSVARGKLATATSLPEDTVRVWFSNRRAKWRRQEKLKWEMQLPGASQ
# PROP1 [13] = molecular target: PROP1 (Homo sapiens, UniProt O75360 56-141, R99H)
# PROP1 [14] = molecular target: PROP1 (Homo sapiens, UniProt O75360 56-141, F88S)
# HOXC9 = HOXC9 (Homo sapiens, UniProt P31274 178-260, R222W)
# PAX4 [15] = molecular target: T2, PAX4 (Homo sapiens, UniProt O43316 9-242, R227W)
# T2 sequence: T1 sequence with Y169F, R219W
# ALX3 (Homo sapiens, UniProt O95076 139-225, N203Q), sequence (O95076 139-225 N203Q): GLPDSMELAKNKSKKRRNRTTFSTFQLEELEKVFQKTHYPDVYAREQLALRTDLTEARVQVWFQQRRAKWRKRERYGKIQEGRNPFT
# HOXD13 (Homo sapiens, UniProt P35453 263-343, T313R), sequence (P35453 263-343 T313R): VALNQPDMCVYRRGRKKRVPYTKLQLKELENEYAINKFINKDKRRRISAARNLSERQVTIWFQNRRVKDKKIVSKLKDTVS
# ALX3 (Homo sapiens, UniProt O95076 139-225, N203S), sequence (O95076 139-225 N203S): as the sequence (O95076 139-225 N203Q) above, with Q65S counted along it
# ALX1 (Homo sapiens, UniProt Q15699 118-204, L144R), sequence (Q15699 118-204 L144R): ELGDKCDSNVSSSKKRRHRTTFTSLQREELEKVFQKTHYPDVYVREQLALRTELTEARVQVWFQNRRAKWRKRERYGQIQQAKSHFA
# ALX1 (Homo sapiens, UniProt Q15699 118-204), sequence (Q15699 118-204): as the sequence (Q15699 118-204 L144R) above, with R27L counted along it
# ALX3 (Homo sapiens, UniProt O95076 139-225), sequence (O95076 139-225): as the sequence (O95076 139-225 N203Q) above, with Q65N counted along it
# ALX1 (Homo sapiens, UniProt Q15699 118-204, L144V), sequence (Q15699 118-204 L144V): as the sequence (Q15699 118-204 L144R) above, with R27V counted along it
# HOXD13 (Homo sapiens, UniProt P35453 263-343), sequence (P35453 263-343): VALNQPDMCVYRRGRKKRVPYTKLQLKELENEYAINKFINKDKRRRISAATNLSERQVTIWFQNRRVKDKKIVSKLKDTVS
# PROP1 (Homo sapiens, UniProt O75360 56-141, F88S), sequence (O75360 56-141 F88S): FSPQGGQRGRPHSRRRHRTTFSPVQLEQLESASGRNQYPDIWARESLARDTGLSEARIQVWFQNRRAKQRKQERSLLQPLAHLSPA
# HOXC9, sequence (P31274 178-260 R222W): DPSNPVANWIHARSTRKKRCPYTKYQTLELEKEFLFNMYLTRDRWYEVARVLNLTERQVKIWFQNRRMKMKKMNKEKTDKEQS
# ALX3 (Homo sapiens, UniProt O95076 139-225, L168V), sequence (O95076 139-225 L168V): as the sequence (O95076 139-225 N203Q) above, with L30V, Q65N counted along it
# PROP1 (Homo sapiens, UniProt O75360 56-141, R99H), sequence (O75360 56-141 R99H): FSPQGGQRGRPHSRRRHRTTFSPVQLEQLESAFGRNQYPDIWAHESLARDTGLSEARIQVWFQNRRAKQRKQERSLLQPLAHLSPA
# ALX3 (Homo sapiens, UniProt O95076 139-225, L168Q), sequence (O95076 139-225 L168Q): as the sequence (O95076 139-225 N203Q) above, with L30Q, Q65N counted along it
# HOXD13 (Homo sapiens, UniProt P35453 263-343, T313A), sequence (P35453 263-343 T313A): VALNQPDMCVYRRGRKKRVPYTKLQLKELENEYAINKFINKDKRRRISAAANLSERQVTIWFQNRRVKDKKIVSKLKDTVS
sequence,measurement,setting,value
AAGGCGTG,binding signal,ALX1 [1],"6.54 upbm affinity estimate (log intensity, higher = more binding, comparable within an allelic series)"
same,binding signal,ALX1 [2],"6.5 upbm affinity estimate (log intensity, higher = more binding, comparable within an allelic series)"
same,binding signal,ALX1 [3],"6.55 upbm affinity estimate (log intensity, higher = more binding, comparable within an allelic series)"
CGCCTTCC,binding signal,ALX1 [1],"6.24 upbm affinity estimate (log intensity, higher = more binding, comparable within an allelic series)"
same,binding signal,ALX1 [2],"6.38 upbm affinity estimate (log intensity, higher = more binding, comparable within an allelic series)"
same,binding signal,ALX1 [3],"6.08 upbm affinity estimate (log intensity, higher = more binding, comparable within an allelic series)"
AAATGATG,binding signal,ALX1 [1],"8.1 upbm affinity estimate (log intensity, higher = more binding, comparable within an allelic series)"
same,binding signal,ALX1 [2],"8.04 upbm affinity estimate (log intensity, higher = more binding, comparable within an allelic series)"
same,binding signal,ALX1 [3],"8.35 upbm affinity estimate (log intensity, higher = more binding, comparable within an allelic series)"
CCGACTGC,binding signal,ALX1 [1],"6.5 upbm affinity estimate (log intensity, higher = more binding, comparable within an allelic series)"
same,binding signal,ALX1 [2],"6.49 upbm affinity estimate (log intensity, higher = more binding, comparable within an allelic series)"
same,binding signal,ALX1 [3],"6.52 upbm affinity estimate (log intensity, higher = more binding, comparable within an allelic series)"
CAAATTTG,binding signal,ALX1 [1],"9.35 upbm affinity estimate (log intensity, higher = more binding, comparable within an allelic series)"
same,binding signal,ALX1 [2],"9 upbm affinity estimate (log intensity, higher = more binding, comparable within an allelic series)"
same,binding signal,ALX1 [3],"9.69 upbm affinity estimate (log intensity, higher = more binding, comparable within an allelic series)"
CTGCTAGC,binding signal,ALX1 [1],"6.36 upbm affinity estimate (log intensity, higher = more binding, comparable within an allelic series)"
same,binding signal,ALX1 [2],"6.39 upbm affinity estimate (log intensity, higher = more binding, comparable within an allelic series)"
same,binding signal,ALX1 [3],"6.42 upbm affinity estimate (log intensity, higher = more binding, comparable within an allelic series)"
AGTTAGCC,binding signal,ALX1 [1],"7.87 upbm affinity estimate (log intensity, higher = more binding, comparable within an allelic series)"
same,binding signal,ALX1 [2],"7.7 upbm affinity estimate (log intensity, higher = more binding, comparable within an allelic series)"
same,binding signal,ALX1 [3],"8.29 upbm affinity estimate (log intensity, higher = more binding, comparable within an allelic series)"
AGCGCAGC,binding signal,ALX1 [1],"6.5 upbm affinity estimate (log intensity, higher = more binding, comparable within an allelic series)"
same,binding signal,ALX1 [2],"6.49 upbm affinity estimate (log intensity, higher = more binding, comparable within an allelic series)"
same,binding signal,ALX1 [3],"6.42 upbm affinity estimate (log intensity, higher = more binding, comparable within an allelic series)"
CATAATAA,binding signal,ALX3 [4],"8.54 upbm affinity estimate (log intensity, higher = more binding, comparable within an allelic series)"
ACGATTAC,binding signal,ALX1 [1],"8.4 upbm affinity estimate (log intensity, higher = more binding, comparable within an allelic series)"
same,binding signal,ALX1 [2],"8.26 upbm affinity estimate (log intensity, higher = more binding, comparable within an allelic series)"
same,binding signal,ALX1 [3],"8.62 upbm affinity estimate (log intensity, higher = more binding, comparable within an allelic series)"
CGACGGCG,binding signal,ALX1 [1],"6.62 upbm affinity estimate (log intensity, higher = more binding, comparable within an allelic series)"
same,binding signal,ALX1 [2],"6.71 upbm affinity estimate (log intensity, higher = more binding, comparable within an allelic series)"
same,binding signal,ALX1 [3],"6.56 upbm affinity estimate (log intensity, higher = more binding, comparable within an allelic series)"
ACTTATTA,binding signal,ALX3 [4],"8.57 upbm affinity estimate (log intensity, higher = more binding, comparable within an allelic series)"
AGCCTTCG,binding signal,ALX1 [1],"6.33 upbm affinity estimate (log intensity, higher = more binding, comparable within an allelic series)"
same,binding signal,ALX1 [2],"6.46 upbm affinity estimate (log intensity, higher = more binding, comparable within an allelic series)"
same,binding signal,ALX1 [3],"6.29 upbm affinity estimate (log intensity, higher = more binding, comparable within an allelic series)"
CCACAGGG,binding signal,ALX3 [4],"7.75 upbm affinity estimate (log intensity, higher = more binding, comparable within an allelic series)"
same,binding signal,HOXD13 [5],"9.71 upbm affinity estimate (log intensity, higher = more binding, comparable within an allelic series)"
same,binding signal,HOXD13 [6],"9.49 upbm affinity estimate (log intensity, higher = more binding, comparable within an allelic series)"
same,binding signal,ALX3 [7],"7.62 upbm affinity estimate (log intensity, higher = more binding, comparable within an allelic series)"
same,binding signal,ALX3 [8],"7.81 upbm affinity estimate (log intensity, higher = more binding, comparable within an allelic series)"
same,binding signal,HOXD13 [9],"9.58 upbm affinity estimate (log intensity, higher = more binding, comparable within an allelic series)"
same,binding signal,ALX3 [10],"7.81 upbm affinity estimate (log intensity, higher = more binding, comparable within an allelic series)"
same,binding signal,ALX3 [11],"7.73 upbm affinity estimate (log intensity, higher = more binding, comparable within an allelic series)"
TATACATA,binding signal,PAX4 [12],"10.7 upbm affinity estimate (log intensity, higher = more binding, comparable within an allelic series)"
CGGCCCAG,binding signal,PROP1 [13],"6.59 upbm affinity estimate (log intensity, higher = more binding, comparable within an allelic series)"
same,binding signal,PROP1 [14],"6.34 upbm affinity estimate (log intensity, higher = more binding, comparable within an allelic series)"
ACCCCCGC,binding signal,PROP1 [13],"6.52 upbm affinity estimate (log intensity, higher = more binding, comparable within an allelic series)"
same,binding signal,PROP1 [14],"6.34 upbm affinity estimate (log intensity, higher = more binding, comparable within an allelic series)"
TATTAAAA,binding signal,HOXC9,"11.1 upbm affinity estimate (log intensity, higher = more binding, comparable within an allelic series)"
ATATAATA,binding signal,PAX4 [15],"10.9 upbm affinity estimate (log intensity, higher = more binding, comparable within an allelic series)"
ATATTATA,binding signal,PAX4 [15],"10.9 upbm affinity estimate (log intensity, higher = more binding, comparable within an allelic series)"
ATTTAAAT,binding signal,ALX3 [4],"8.56 upbm affinity estimate (log intensity, higher = more binding, comparable within an allelic series)"
same,binding signal,ALX3 [11],"8.68 upbm affinity estimate (log intensity, higher = more binding, comparable within an allelic series)"
GAATATCA,binding signal,ALX3 [4],"8.19 upbm affinity estimate (log intensity, higher = more binding, comparable within an allelic series)"
same,binding signal,ALX3 [7],"8.71 upbm affinity estimate (log intensity, higher = more binding, comparable within an allelic series)"
same,binding signal,ALX3 [11],"8.23 upbm affinity estimate (log intensity, higher = more binding, comparable within an allelic series)"
ATATTTAA,binding signal,ALX3 [4],"8.67 upbm affinity estimate (log intensity, higher = more binding, comparable within an allelic series)"
same,binding signal,ALX3 [11],"8.84 upbm affinity estimate (log intensity, higher = more binding, comparable within an allelic series)"
CCTATTAC,binding signal,ALX3 [4],"8.28 upbm affinity estimate (log intensity, higher = more binding, comparable within an allelic series)"
same,binding signal,ALX3 [7],"10.8 upbm affinity estimate (log intensity, higher = more binding, comparable within an allelic series)"
same,binding signal,ALX3 [11],"8.28 upbm affinity estimate (log intensity, higher = more binding, comparable within an allelic series)"
AACTTCAT,binding signal,HOXD13 [5],"10.1 upbm affinity estimate (log intensity, higher = more binding, comparable within an allelic series)"
same,binding signal,HOXD13 [6],"10.6 upbm affinity estimate (log intensity, higher = more binding, comparable within an allelic series)"
ATAAATAA,binding signal,ALX3 [4],"8.6 upbm affinity estimate (log intensity, higher = more binding, comparable within an allelic series)"
same,binding signal,HOXC9,"11.1 upbm affinity estimate (log intensity, higher = more binding, comparable within an allelic series)"
same,binding signal,ALX3 [11],"8.76 upbm affinity estimate (log intensity, higher = more binding, comparable within an allelic series)"
ATATTCAA,binding signal,ALX3 [4],"8.33 upbm affinity estimate (log intensity, higher = more binding, comparable within an allelic series)"
same,binding signal,ALX3 [7],"9.13 upbm affinity estimate (log intensity, higher = more binding, comparable within an allelic series)"
same,binding signal,ALX3 [10],"8.63 upbm affinity estimate (log intensity, higher = more binding, comparable within an allelic series)"
CATTTGCC,binding signal,ALX3 [4],"7.93 upbm affinity estimate (log intensity, higher = more binding, comparable within an allelic series)"
same,binding signal,ALX3 [7],"8.86 upbm affinity estimate (log intensity, higher = more binding, comparable within an allelic series)"
same,binding signal,ALX3 [11],"7.93 upbm affinity estimate (log intensity, higher = more binding, comparable within an allelic series)"
TTAACTAA,binding signal,ALX3 [4],"8.53 upbm affinity estimate (log intensity, higher = more binding, comparable within an allelic series)"
same,binding signal,ALX3 [11],"8.65 upbm affinity estimate (log intensity, higher = more binding, comparable within an allelic series)"
ATTAGTTA,binding signal,ALX3 [4],"8.55 upbm affinity estimate (log intensity, higher = more binding, comparable within an allelic series)"
same,binding signal,ALX3 [11],"8.67 upbm affinity estimate (log intensity, higher = more binding, comparable within an allelic series)"
TATATTAA,binding signal,HOXD13 [5],"10.7 upbm affinity estimate (log intensity, higher = more binding, comparable within an allelic series)"
ATTATTTA,binding signal,ALX3 [4],"8.54 upbm affinity estimate (log intensity, higher = more binding, comparable within an allelic series)"
same,binding signal,ALX3 [11],"8.69 upbm affinity estimate (log intensity, higher = more binding, comparable within an allelic series)"
AATCATTC,binding signal,ALX3 [4],"8.14 upbm affinity estimate (log intensity, higher = more binding, comparable within an allelic series)"
same,binding signal,ALX3 [7],"10 upbm affinity estimate (log intensity, higher = more binding, comparable within an allelic series)"
same,binding signal,ALX3 [11],"8.17 upbm affinity estimate (log intensity, higher = more binding, comparable within an allelic series)"
AGTTAATA,binding signal,ALX3 [4],"8.54 upbm affinity estimate (log intensity, higher = more binding, comparable within an allelic series)"
same,binding signal,ALX3 [11],"8.65 upbm affinity estimate (log intensity, higher = more binding, comparable within an allelic series)"
